Compounds with a hit are over-represented: about 3.5% of the library has one in this group of screens.
MITF inh: MITF inhibitors, primary screen, biochemical, AlphaScreen, human | Microphthalmia-associated transcription factor (Homo sapiens), O75030 | AlphaScreen MITF homodimerization, bead proximity signal | inhibition, % at 2.6 µM | 650,000 compounds, 0.91% hits | AID 1259374, 2018; in the data active means inhibition above about 50%
TEAD-YAP inh: TEAD-YAP interaction inhibition, primary screen, TEAD-YAP interaction inhibitor project, luminescence, HEK-TIYL cells; inhibition, % at 9.12 µM; 640,000 compounds, 1.4% hits; AID 1259422, 2018; TEAD-Gal4/YAP UAS-luciferase luminescence; in the data active means inhibition above about 32%
GPR151 ag: activators of human GPR151, primary screen, cell-based, PathHunter beta-arrestin, luminescence; G-protein coupled receptor 151 (Homo sapiens), Q8TDV0; PathHunter beta-arrestin GPR151 cells; activation, % at 11.2 µM; 650,000 compounds, 1% hits; AID 1508602, 2020; in the data active means activation above about 4.9%
FBW7 act: FBW7 E3 ligase activators, primary screen, biochemical, AlphaScreen, human; normalized activity (activation), % at 26.1 µM; AlphaScreen FBW7–phospho-cyclin E peptide binding, activator screen; 650,000 compounds, 0.13% hits; in the data active means normalized activity above about 1.9%;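 further: purified mutant Fbw7 with reduced substrate affinity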
Target sequence (Q969H0 whole entry, looked up): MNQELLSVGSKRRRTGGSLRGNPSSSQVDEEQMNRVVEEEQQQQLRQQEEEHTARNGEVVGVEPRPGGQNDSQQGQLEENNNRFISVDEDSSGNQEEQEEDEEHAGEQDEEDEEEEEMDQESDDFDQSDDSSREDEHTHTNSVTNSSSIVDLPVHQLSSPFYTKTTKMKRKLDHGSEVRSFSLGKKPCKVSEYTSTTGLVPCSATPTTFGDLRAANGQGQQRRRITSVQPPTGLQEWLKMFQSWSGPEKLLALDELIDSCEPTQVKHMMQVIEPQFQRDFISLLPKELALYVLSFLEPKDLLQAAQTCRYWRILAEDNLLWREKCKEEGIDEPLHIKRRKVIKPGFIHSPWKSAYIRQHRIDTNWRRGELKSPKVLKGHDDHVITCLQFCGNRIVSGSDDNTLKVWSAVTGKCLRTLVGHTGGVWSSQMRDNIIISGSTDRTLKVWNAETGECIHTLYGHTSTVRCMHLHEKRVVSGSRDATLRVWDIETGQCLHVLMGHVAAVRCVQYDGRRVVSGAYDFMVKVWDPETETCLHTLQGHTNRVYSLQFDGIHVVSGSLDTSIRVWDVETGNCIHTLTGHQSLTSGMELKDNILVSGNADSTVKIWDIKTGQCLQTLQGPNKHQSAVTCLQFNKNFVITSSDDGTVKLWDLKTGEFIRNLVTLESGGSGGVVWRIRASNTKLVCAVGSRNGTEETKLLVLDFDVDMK
MITF inh conf: MITF inhibitors, retest of hits, confirmation, biochemical, AlphaScreen, triplicate. shares compounds with MITF inh. AlphaScreen MITF homodimerization, biotin/His-MITF beads. inhibition, % at 2.6 µM. 4,700 compounds, 16% hits;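 active means inhibition above a cutoff derived from the DMSO control wells, cut at about 28% in these data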;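 further: inhibitors lower the bead chemiluminescence by keeping MITF from dimerizing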
AlphaScreen DR: AlphaScreen optical interference compounds, dose response, counter-screen, biochemical, HTS | shares compounds with MITF inh | AlphaScreen optical interference counterscreen, cell-free | IC50, µM | 480 compounds, 6% hits | AID 1259373, 2018; call rule not given here
AlphaScreen intf2: AlphaScreen optical interference compounds, counter-screen for MITF inhibitor project, biochemical, triplicate; 4,700 compounds, 7.6% hits; shares compounds with MITF inh; AID 1259376, 2018; inhibition, % at 2.6 µM; LysRS AlphaScreen counterscreen, signal interference;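 active means inhibition above a cutoff derived from the DMSO control wells, cut at about 30% in these data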
GPR151 confirm: GPR151 activators, triplicate retest, confirmation, cell-based, PathHunter beta-arrestin, luminescence | activation, % at 11.2 µM | shares compounds with GPR151 ag | GPR151 PathHunter beta-arrestin cells, 90 min; % of EA-reagent control over plate median | 6,700 tested, under 10 active;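 active means mean percent activation across replicates above the confirmation screen cutoff of 4.91%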
GPR119 ag: GPR119 activators in beta-arrestin cells, counter-screen for GPR151 activator project, cell-based, PathHunter beta-arrestin, luminescence, triplicate | AID 1508611, 2020 | 90 min; 0 = compound-well median, 100 = enzyme-acceptor control | activation, % at 11.2 µM | 6,700 compounds, 0.3% hits | shares compounds with GPR151 ag;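 active means mean percent activation in the counterscreen above 29.09%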;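 further: counterscreen on off-target GPR119 to flag nonselective hits from the GPR151 activator screen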
Numbers stand for hits; – = inactive; · = no result shown; ! = not active in a repeat.

SMILES	MITF inh	TEAD-YAP inh	GPR151 ag	FBW7 act	MITF inh conf	AlphaScreen intf2	GPR151 confirm	GPR119 ag	others
O=C1Nc2ccc(Cl)cc2C(c2ccccc2Cl)=NC1O (configuration not stated)	–	–	6.8	–	·	·	–	–
CSc1ccc(CN2CCN(Cc3ccc(F)cc3)CC2)cc1	78	–	5.2	–	–	–	–	–
CSc1ccc(CN2CCN(Cc3ccccc3)CC2)cc1	54	–	–	–	–	–	·	·
COc1ccc(C(CN(C)C)C2(O)CCCCC2)cc1 (configuration not stated)	–	–	8.7!	–	·	·	–	–
CCCCn1c(C)c(C(=O)OCC)c2cc(OC(=O)CC)c3ccccc3c21	–	–	–	–	·	·	·	·
O=C1CC(c2cnc[nH]2)C2(CCCCC2)O1 (configuration not stated)	–	–	7.9	–	·	·	–	–
CC(=O)Nc1ccc(N2CCN(C)CC2)c(Cl)c1	–	–	–	–	·	·	·	·
CCC(C)N1CCN(Cc2ccccc2F)CC1 (configuration not stated)	75	–	–	–	–	–	·	·
Cc1c(N=Nc2c(O)[nH]c(=S)[nH]c2=O)c(=O)n(-c2ccccc2)n1C	92	–	15	–	36	100	–	–
O=C1NC(=O)C2(C(=O)N1)C(c1ccc(Cl)cc1)NC(=S)NC2c1ccc(Cl)cc1 (configuration not stated)	–	–	–	–	·	·	·	·
COc1ccc(CN2CCN(CCO)CC2)cc1OC	–	–	–	–	·	·	·	·
CCN(CC)C(=S)N=P(N(C)C)(N(C)C)C(C)(C)C	–	–	–	–	·	·	·	·
O=[N+]([O-])c1c(Br)ccc2c1no[n+]2[O-]	90	–	–	–	80	–	·	·	AlphaScreen DR=–
COc1ccccc1CN1CCN(Cc2ccccc2Cl)CC1	82	–	–	–	–	–	·	·
C=C(C)[C@@H]1C2C(=O)O[C@H]1[C@H]1OC(=O)[C@@]34OC3C[C@]2(O)[C@@]14C (some centres not stated)	–	–	7.9!	–	·	·	–	–
CCCCOC(=O)C1=C(N)OC(C)=C(C(=O)OCCOC)C12C(=O)Nc1ccccc12 (configuration not stated)	–	–	5.3	–	·	·	–	–
CC(C)N1CCN(Cc2cccc(F)c2)CC1	62	–	–	–	–	–	·	·
COc1ccc(CCN(C)Cc2cc(OC)c(OC)cc2[N+](=O)[O-])cc1OC	–	–	8.4	–	·	·	–	–
CN(C)[C@@H]1C(=O)C(C(N)=O)=C(O)[C@@]2(O)C(=O)C3=C(O)c4c(O)cccc4[C@@](C)(O)[C@H]3[C@H](O)[C@@H]12	64	–	7.4!	–	62	31!	–	–	AlphaScreen DR=4.4!
c1ccc(CN2CCN(c3ccccc3)CC2)cc1	–	–	–	–	·	·	·	·
C[C@H](N)[C@H](O)c1ccccc1	–	–	–	–	·	·	·	·
CC12CC(=O)NC1NC(c1ccccc1O)C2 (configuration not stated)	–	–	–	–	·	·	·	·
O=C(Nc1cccc([N+](=O)[O-])c1)C(Cl)(Cl)Cl	–	–	–	–	·	·	·	·
Nc1nnc(CCN2CCOCC2)s1	–	–	–	–	·	·	·	·
COc1cccc(CCNCc2cc(OC)cc(OC)c2)c1	55	–	–	–	–	–	·	·

Bioassay records as filed in PubChem.
